{
  "source": "PubChem BioAssay (EPA / NIEHS)",
  "note": "More than one record can exist for a structure, and the calls need not agree. Active and inactive are the calls of the source. How the source made its calls: active means hit-call score of the fitted dose curve at least 0.9, where 1 is the maximum; inactive means score below 0.9.",
  "data": [
    {"assay": "ATG_CMV_CIS: Attagene CIS-FACTORIAL HepG2 Assay for human CMV (Internal Marker) (AID 2282928);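 further: endpoint acts as a background internal control marker rather than a target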", "conditions": "HepG2 CMV promoter reporter, transcription factor profiling; actives raise or lower the signal", "protocol": "ATG_CIS is a cell-based, multiplexed-readout assay that uses HepG2, a human liver cell line, with measurements taken at 24 hours after chemical dosing in a 24-well plate.ATG_CMV_CIS is one of 52 assay component(s) measured or calculated from the ATG_CIS assay. It is designed to make measurements of mRNA induction, a form of inducible reporter, as detected with fluorescence intensity signals by Reverse transcription polymerase chain reaction (RT-PCR) and Capillary electrophoresis technology.Data from the assay component ATG_CMV_CIS was analyzed into 1 assay endpoint. This assay endpoint, ATG_CMV_CIS, was analyzed with bidirectional fitting relative to DMSO as the negative control and baseline of activity. Using a type of inducible reporter, measures of mRNA for gain or loss-of-signal activity can be used to understand the background control at the transcription factor-level as they relate to the gene . Furthermore, this assay endpoint can be referred to as a secondary readout, because this assay has produced multiple assay endpoints where this one serves a background control function. To generalize the intended target to other relatable targets, this assay endpoint is annotated to the background measurement intended target family, where the subfamily is internal marker.\nHuman liver HepG2 cells are transiently transfected with multiple reporter transcription units (MRTUs) in 6-well plates using FuGene 6 reagent (Roche; 3 ml FuGene/1 mg DNA). The MRTU constructs are regulated by a cis-regulating element (promoter). […] A major difference between the CIS and TRANS system is that in CIS activities of endogenous TFs are measured, whereas the TRANS assay evaluates changes in activities of exogenous, chimeric NR-Gal4 proteins. […] At the end of 24 hour incubation, total RNA was isolated using TriZol reagent (Invitrogen). The isolated RNA is then reverse-transcribed using oligo(dT) primer and Mo-MLV reverse transcriptase (Invitrogen) with DNAse I (Ambion) treatment for 30 min. The one-tenth of the produced cDNA was amplified by PCR using Taq DNA polymerase (Invitrogen) and two reporter sequence-specific primers. The PCR products were fluorescently labeled by primer extension with 6-arboxyfluorescein (6-FAM) 5'-labeled reporter sequence-specific primer (2 min at 95 C, 20 s at 68 C and 10 min at 72 C) and these products were digested with 5U of HpaI (New England Biolabs) for 2h at 37 C. The fragments were purified using Qiaquick PCR columns (Qiagen), analyzed on an ABI 3130xL genetic analyzer (Applied Biosystems) with peak positions identified by using a set of X-rhodamine (ROX)-labeled MapMarker1000 molecular weight standards (BioVentures). The raw capillary electrophoresis data was processed using Attagraph software (Attagene).", "values": [
      {"smiles": "CCOC(=O)[C@]1(c2ccccc2)Oc2ccccc2[C@@H]1N", "AC50": "33 µM (active)"},
      {"smiles": "O=[N+]([O-])C(Br)(CO)CO", "outcome": "inactive"},
      {"smiles": "CCCSC(=O)N(CCC)CCC", "outcome": "inactive"},
      {"smiles": "CCNS(=O)(=O)C(F)(F)C(F)(F)C(F)(F)C(F)(F)C(F)(F)C(F)(F)C(F)(F)C(F)(F)F", "outcome": "inactive"},
      {"smiles": "[O-][Cl+]O", "outcome": "inactive"},
      {"smiles": "Oc1ccccc1Cl", "outcome": "inactive"},
      {"smiles": "Nc1ccc(N=Nc2ccccc2)cc1", "outcome": "inactive"},
      {"smiles": "Nc1ccc(Cc2ccc(N)cc2)cc1", "outcome": "inactive"},
      {"smiles": "OCCCl", "outcome": "inactive"},
      {"smiles": "CC(C)COC(=O)c1ccccc1C(=O)OCC(C)C", "AC50": "67.5 µM (active)"},
      {"smiles": "CNC(=O)Oc1cccc2c1OC(C)(C)C2", "outcome": "inactive"},
      {"smiles": "c1ccc2c(c1)oc1ccccc12", "outcome": "inactive"},
      {"smiles": "OCCOCCO", "outcome": "inactive"},
      {"smiles": "c1ccc(N=Nc2ccccc2)cc1", "outcome": "inactive"},
      {"smiles": "CCC[CH2][Sn]([Cl])([CH2]CCC)[CH2]CCC", "AC50": "0.552 µM (active)"},
      {"smiles": "CCCCCOC(=O)c1ccccc1C(=O)OCCCCC", "outcome": "inactive"},
      {"smiles": "C[C@]12C=CC3=C4CCC(=O)C=C4CC[C@H]3[C@@H]1CC[C@@H]2O", "outcome": "inactive", "AC50": "28.3 µM (active)"},
      {"smiles": "CCCCCCCCOC(=O)c1ccc(C(=O)OCCCCCCCC)c(C(=O)OCCCCCCCC)c1", "outcome": "inactive"},
      {"smiles": "O=C(Oc1ccc(Br)cc1)N1CCN2CCC1CC2", "outcome": "inactive"},
      {"smiles": "CCCCCCCCCCCCCN1CC(C)OC(C)C1", "note": "(stereo not given)", "AC50": "33.4 µM (active)"},
      {"smiles": "ClCCOCCCl", "outcome": "inactive"},
      {"smiles": "C=CCc1ccc2c(c1)OCO2", "outcome": "inactive"},
      {"smiles": "C[N+](C)(C)CC1CO1", "note": "(stereo not given)", "outcome": "inactive"},
      {"smiles": "CC(C)(C)OOC(=O)c1ccccc1", "AC50": "74.8 µM (active)"},
      {"smiles": "[Cl-].[Cl-].[Hg+2]", "outcome": "inactive"},
      {"smiles": "Brc1ccc(Oc2ccccc2)cc1", "outcome": "inactive"},
      {"smiles": "O=C(O)C1C2CCC(O2)C1C(=O)O", "note": "(stereo not given)", "AC50": "77.8 µM (active)"},
      {"smiles": "CCC(C)c1ccc(O)cc1", "note": "(stereo not given)", "AC50": "65.8 µM (active)"},
      {"smiles": "CC(C)(C)OOC(C)(C)CCC(C)(C)OOC(C)(C)C", "AC50": "90.1 µM (active)"},
      {"smiles": "Cc1ccc([N+](=O)[O-])cc1", "outcome": "inactive"},
      {"smiles": "CC(C)(OOC(C)(C)c1ccccc1)c1ccccc1", "AC50": "48.7 µM (active)"},
      {"smiles": "Clc1ccc(C(c2ccc(Cl)cc2)C(Cl)(Cl)Cl)cc1", "AC50": "30.2 µM (active)"},
      {"smiles": "Cc1ccc(N=C=O)cc1N=C=O", "outcome": "inactive"},
      {"smiles": "CS(=O)(=O)NC(=O)c1cc(Oc2ccc(C(F)(F)F)cc2Cl)ccc1[N+](=O)[O-]", "outcome": "inactive"},
      {"smiles": "Cc1cc(N=Nc2ccccc2C)ccc1N", "outcome": "inactive"},
      {"smiles": "CCCCCCCCn1sccc1=O", "AC50": "19.1 µM (active)"},
      {"smiles": "Cc1ccc(N)cc1", "outcome": "inactive"},
      {"smiles": "COC(=O)c1ccccc1N", "outcome": "inactive"},
      {"smiles": "Nc1ccc(Oc2ccc(N)cc2)cc1", "outcome": "inactive"}
    ]}
  ]
}
